Measurements: PubChem BioAssay (NCI)
About 83,000 compounds went through this panel and 20% of them were active in at least one assay; those are over-represented in the sample as a whole.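 Values shown are percent growth following 48 h exposure of cells in 96-well plates to a single concentration of compound; below 10 was considered active.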 Active and inactive are the calls of the source.

tested on: SNB-19 CNS; test: NCI-60 one-dose screen, 48 h (100 = growth as untreated, 0 = no growth, -100 = all killed); conditions: 10 µM unless noted

Q: Which growth does the source give for `CCOC(=O)C(C(C)=O)c1nc2sc3cc(Cl)ccc3n2c(=N)c1C#N` (centres undefined) here?
A: 89.6% (inactive)

Q: How did the growth turn out when `COc1ccc(-c2nn(-c3cccc(Cl)c3)cc2C2CC(c3ccccc3)=NN2C(C)=O)cc1` (centres undefined) was run?
A: 72.9% (inactive)

Q: `CCS(=O)(=O)OCCCl` was tested. Which growth did it give?
A: 94.3% (inactive)

Q: `O=C1Nc2ccc(F)cc2/C1=C/c1nc(-c2ccc(F)cc2)n2ccccc12` was tested. Which growth did it give?
A: 105% (inactive)

Q: With `Cc1c(C(N)=O)sc2ncn(Cc3ccccc3)c(=O)c12` as the compound, how does the growth read?
A: 102% (inactive)

Q: Which growth does the source give for `Nc1nc2ncc(CCNc3ccc(C(=O)NC(CCC(=O)O)C(=O)O)cc3)nc2c(=O)[nH]1` (centres undefined) here?
A: 111% (inactive)

Q: `COc1cccc2c1C(=O)c1c(O)c3c(c(O)c1C2=O)C[C@@](O)(/C(C)=N/NC(=O)c1cccc([N+](=O)[O-])c1)C[C@@H]3OC1CC(N)C(O)C(C)O1` (some centres undefined) was tested. Which growth did it give?
A: -20.8% (active)

Q: With `NC(=O)NN=C(C1CC1)C1CC1` as the compound, how does the growth read?
A: 106% (inactive)

Q: Which growth does the source give for `C[n+]1ccc(Nc2ccc(NC(=O)c3ccc(Nc4cc[n+](C)c5ccc(N)cc45)cc3)cc2)cc1` here?
A: 100% (inactive)

Q: Which growth does the source give for `COc1cc(OC)c2cc(C(=O)O)c(=O)oc2c1` here?
A: 98% (inactive)

Q: Which growth does the source give for `CCOc1ccccc1C(=O)OCC(=O)Nc1cccc(S(=O)(=O)N(C)C)c1` here?
A: 83.5% (inactive)

Q: Which growth does the source give for `S=C(Nc1ccc(C2=NCCN2)cc1)Nc1ccc(C2=NCCN2)cc1` here?
A: 105% (inactive)

Q: `S=c1[nH]nc2sc3ccccc3n12` was tested. Which growth did it give?
A: 106% (inactive)

Q: Which growth does the source give for `Cn1c(N)c(N=O)c(=O)[nH]c1=O` here?
A: 105% (inactive)

Q: How did the growth turn out when `Cc1ccc(C(=O)Nc2ccc(Cl)cc2C(=O)NCc2ccccc2)cc1` was run?
A: 92.8% (inactive)

Q: For `O=[N+]([O-])c1ccc2c(c1)S(=O)c1cc([N+](=O)[O-])ccc1N2`, which growth is on record?
A: 109% (inactive)

Q: `Nc1ccc2c3c(cccc13)-c1ccccc1-2` was tested. Which growth did it give?
A: 97.7% (inactive)

Q: `CC(c1cc(Cl)ccc1O)c1cc(Cl)ccc1O` was tested. Which growth did it give?
A: 68.5% (inactive)

Q: Which growth does the source give for `Nc1ccc2c(c1)/C(=N/O)c1cc([N+](=O)[O-])ccc1-2` here?
A: 81.4% (inactive)

Q: With `Nc1cc(Cl)c(S(N)(=O)=O)cc1S(N)(=O)=O` as the compound, how does the growth read?
A: 113% (inactive)

Q: With `O=C(CSc1nc2c(n1Nc1ccccc1)-c1ccccc1SC2)Nc1nc(-c2ccc(Cl)cc2)cs1` as the compound, how does the growth read?
A: 80.5% (inactive)

Q: For `Cc1cc(O)c2c(c1)C[C@H]1[C@@H]3CC[C@H]4CC(=O)CC[C@]4(C)[C@H]3CC(=O)[C@]21C`, which growth is on record?
A: 94.5% (inactive)

tested on: U251 CNS; test: as above; conditions: 10 µM unless noted

Q: Which growth does the source give for `CCN(CC)CCOc1ccccc1-n1c(C)ccc1-c1ccccc1` here?
A: 85.3% (inactive)

Q: Which growth does the source give for `Cn1cc(-c2csc(-c3c[nH]c4ncccc34)n2)c2cc(Br)cnc21` here?
A: 3.32% (active)

Q: `COc1ccc(/C=C2\NC(=S)NC2=O)cc1` was tested. Which growth did it give?
A: 102% (inactive)

Q: For `Nc1ccccc1-c1ccc([N+](=O)[O-])cc1`, which growth is on record?
A: 67.4% (inactive)

Q: Which growth does the source give for `Cc1cc(NC(=O)c2ccc(N)cc2)ccc1N=Nc1ccc2c(O)c(N=Nc3ccc(Cl)c(S(=O)(=O)O)c3)c(S(=O)(=O)O)cc2c1` here?
A: 68.7% (inactive)

Q: How did the growth turn out when `CC[N+](CC)(CCOCCOCC[N+](CC)(CC)Cc1ccc([N+](=O)[O-])cc1)Cc1ccc([N+](=O)[O-])cc1` was run?
A: 100% (inactive)

Q: Which growth does the source give for `CCC(c1ccccc1)c1noc(CCN(CC)CC)n1` (centres undefined) here?
A: 98.1% (inactive)

Q: `CC(=O)Nc1ccc2c(c1)Cc1c(F)c(F)c(F)c(F)c1-2` was tested. Which growth did it give?
A: 78.8% (inactive)

Q: With `OC(Cc1cccnc1)c1ccccc1` (centres undefined) as the compound, how does the growth read?
A: 98.1% (inactive)

Q: `C/C(=N/N=C(N)N)c1ccc(N)cc1` was tested. Which growth did it give?
A: 99.3% (inactive)

Q: `O=C(O)c1ccccc1C(=O)OC1CCCC2CCCC21` (centres undefined) was tested. Which growth did it give?
A: 114% (inactive)

Q: For `CN1CCCC1c1cccnc1` (centres undefined), which growth is on record?
A: 97.1% (inactive)

Q: Which growth does the source give for `COc1c(O)cc2oc3cc(O)c(CC=C(C)C)c(O)c3c(=O)c2c1C/C=C(\C)CCC=C(C)C` here?
A: 24.1% (inactive)

Q: Which growth does the source give for `Nc1nc(SCc2ccccc2Cl)c(-c2ccccc2)c(SCc2ccccc2Cl)n1` here?
A: 86.9% (inactive)

Q: For `CO[C@H]1/C=C/O[C@@]2(C)Oc3c(C)c(O)c4c(O)c(c(/C=N/N5C(C)CN(Cc6ccccc6)CC5C)c(O)c4c3C2=O)NC(=O)/C(C)=C\C=C\[C@H](C)[C@H](O)[C@@H](C)[C@@H](O)[C@@H](C)[C@H](OC(C)=O)[C@@H]1C` (some centres undefined), which growth is on record?
A: 56.9% (inactive)

Q: For `CCOC(=O)C(C(C)=O)c1nc2sc3cc(Cl)ccc3n2c(=N)c1C#N` (centres undefined), which growth is on record?
A: 86.2% (inactive)

Q: How did the growth turn out when `COc1ccc(-c2nn(-c3cccc(Cl)c3)cc2C2CC(c3ccccc3)=NN2C(C)=O)cc1` (centres undefined) was run?
A: 66.7% (inactive)

Q: For `CCS(=O)(=O)OCCCl`, which growth is on record?
A: 92.1% (inactive)

Q: For `O=C1Nc2ccc(F)cc2/C1=C/c1nc(-c2ccc(F)cc2)n2ccccc12`, which growth is on record?
A: 83.5% (inactive)

Q: How did the growth turn out when `Cc1c(C(N)=O)sc2ncn(Cc3ccccc3)c(=O)c12` was run?
A: 96.9% (inactive)

Q: How did the growth turn out when `Nc1nc2ncc(CCNc3ccc(C(=O)NC(CCC(=O)O)C(=O)O)cc3)nc2c(=O)[nH]1` (centres undefined) was run?
A: 100% (inactive)

Q: How did the growth turn out when `COc1cccc2c1C(=O)c1c(O)c3c(c(O)c1C2=O)C[C@@](O)(/C(C)=N/NC(=O)c1cccc([N+](=O)[O-])c1)C[C@@H]3OC1CC(N)C(O)C(C)O1` (some centres undefined) was run?
A: -29% (active)

Q: Which growth does the source give for `NC(=O)NN=C(C1CC1)C1CC1` here?
A: 98.4% (inactive)

Q: With `C[n+]1ccc(Nc2ccc(NC(=O)c3ccc(Nc4cc[n+](C)c5ccc(N)cc45)cc3)cc2)cc1` as the compound, how does the growth read?
A: 92% (inactive)

Q: With `COc1cc(OC)c2cc(C(=O)O)c(=O)oc2c1` as the compound, how does the growth read?
A: 109% (inactive)

Q: Which growth does the source give for `CCOc1ccccc1C(=O)OCC(=O)Nc1cccc(S(=O)(=O)N(C)C)c1` here?
A: 105% (inactive)

Q: With `S=C(Nc1ccc(C2=NCCN2)cc1)Nc1ccc(C2=NCCN2)cc1` as the compound, how does the growth read?
A: 97.9% (inactive)

Q: With `S=c1[nH]nc2sc3ccccc3n12` as the compound, how does the growth read?
A: 105% (inactive)

Q: `Cn1c(N)c(N=O)c(=O)[nH]c1=O` was tested. Which growth did it give?
A: 95.9% (inactive)

Q: With `Cc1ccc(C(=O)Nc2ccc(Cl)cc2C(=O)NCc2ccccc2)cc1` as the compound, how does the growth read?
A: 81.5% (inactive)

Q: With `O=[N+]([O-])c1ccc2c(c1)S(=O)c1cc([N+](=O)[O-])ccc1N2` as the compound, how does the growth read?
A: 105% (inactive)

Q: Which growth does the source give for `Nc1ccc2c3c(cccc13)-c1ccccc1-2` here?
A: 94.9% (inactive)

Q: `CC(c1cc(Cl)ccc1O)c1cc(Cl)ccc1O` was tested. Which growth did it give?
A: 19.2% (inactive)

Q: `Nc1ccc2c(c1)/C(=N/O)c1cc([N+](=O)[O-])ccc1-2` was tested. Which growth did it give?
A: 66.7% (inactive)

Q: Which growth does the source give for `Nc1cc(Cl)c(S(N)(=O)=O)cc1S(N)(=O)=O` here?
A: 100% (inactive)

Q: With `O=C(CSc1nc2c(n1Nc1ccccc1)-c1ccccc1SC2)Nc1nc(-c2ccc(Cl)cc2)cs1` as the compound, how does the growth read?
A: 34.4% (inactive)

Q: With `Cc1cc(O)c2c(c1)C[C@H]1[C@@H]3CC[C@H]4CC(=O)CC[C@]4(C)[C@H]3CC(=O)[C@]21C` as the compound, how does the growth read?
A: 81.6% (inactive)
